Assay results published in ChEMBL document CHEMBL2218924, “A broad activity screen in support of a chemogenomic map for kinase signalling research and drug discovery” (Biochem J, 2013).

What was measured:
[1] = target: Rho-associated protein kinase 1 (Homo sapiens) (UniProt Q13464); conditions: at 10 µM
[2] = target: Proto-oncogene tyrosine-protein kinase receptor Ret (Homo sapiens) (UniProt P07949); conditions: at 1 µM
[3] = target: Proto-oncogene tyrosine-protein kinase receptor Ret (Homo sapiens) (UniProt P07949); conditions: at 10 µM
[4] = target: Proto-oncogene tyrosine-protein kinase ROS (Homo sapiens) (UniProt P08922); conditions: at 1 µM
[5] = target: Proto-oncogene tyrosine-protein kinase ROS (Homo sapiens) (UniProt P08922); conditions: at 10 µM
[6] = target: Ribosomal protein S6 kinase alpha-1 (Homo sapiens) (UniProt Q15418); conditions: at 1 µM
[7] = target: Ribosomal protein S6 kinase alpha-1 (Homo sapiens) (UniProt Q15418); conditions: at 10 µM
[8] = target: Ribosomal protein S6 kinase alpha-3 (Homo sapiens) (UniProt P51812); conditions: at 1 µM
[9] = target: Ribosomal protein S6 kinase alpha-3 (Homo sapiens) (UniProt P51812); conditions: at 10 µM
[10] = target: Ribosomal protein S6 kinase alpha-2 (Homo sapiens) (UniProt Q15349); conditions: at 1 µM
[11] = target: Ribosomal protein S6 kinase alpha-2 (Homo sapiens) (UniProt Q15349); conditions: at 10 µM
[12] = target: Ribosomal protein S6 kinase alpha-6 (Homo sapiens) (UniProt Q9UK32); conditions: at 1 µM
[13] = target: Ribosomal protein S6 kinase alpha-6 (Homo sapiens) (UniProt Q9UK32); conditions: at 10 µM
[14] = target: Rho-associated protein kinase 1 (Homo sapiens) (UniProt Q13464); conditions: at 1 µM
[15] = target: Rho-associated protein kinase 2 (Homo sapiens) (UniProt O75116); conditions: at 10 µM
[16] = target: Macrophage-stimulating protein receptor (Homo sapiens) (UniProt Q04912); conditions: at 1 µM
[17] = target: Macrophage-stimulating protein receptor (Homo sapiens) (UniProt Q04912); conditions: at 10 µM
[18] = target: T1, Tyrosine-protein kinase receptor TYRO3 (Homo sapiens) (UniProt Q06418); conditions: at 1 µM
T1 sequence (whole entry): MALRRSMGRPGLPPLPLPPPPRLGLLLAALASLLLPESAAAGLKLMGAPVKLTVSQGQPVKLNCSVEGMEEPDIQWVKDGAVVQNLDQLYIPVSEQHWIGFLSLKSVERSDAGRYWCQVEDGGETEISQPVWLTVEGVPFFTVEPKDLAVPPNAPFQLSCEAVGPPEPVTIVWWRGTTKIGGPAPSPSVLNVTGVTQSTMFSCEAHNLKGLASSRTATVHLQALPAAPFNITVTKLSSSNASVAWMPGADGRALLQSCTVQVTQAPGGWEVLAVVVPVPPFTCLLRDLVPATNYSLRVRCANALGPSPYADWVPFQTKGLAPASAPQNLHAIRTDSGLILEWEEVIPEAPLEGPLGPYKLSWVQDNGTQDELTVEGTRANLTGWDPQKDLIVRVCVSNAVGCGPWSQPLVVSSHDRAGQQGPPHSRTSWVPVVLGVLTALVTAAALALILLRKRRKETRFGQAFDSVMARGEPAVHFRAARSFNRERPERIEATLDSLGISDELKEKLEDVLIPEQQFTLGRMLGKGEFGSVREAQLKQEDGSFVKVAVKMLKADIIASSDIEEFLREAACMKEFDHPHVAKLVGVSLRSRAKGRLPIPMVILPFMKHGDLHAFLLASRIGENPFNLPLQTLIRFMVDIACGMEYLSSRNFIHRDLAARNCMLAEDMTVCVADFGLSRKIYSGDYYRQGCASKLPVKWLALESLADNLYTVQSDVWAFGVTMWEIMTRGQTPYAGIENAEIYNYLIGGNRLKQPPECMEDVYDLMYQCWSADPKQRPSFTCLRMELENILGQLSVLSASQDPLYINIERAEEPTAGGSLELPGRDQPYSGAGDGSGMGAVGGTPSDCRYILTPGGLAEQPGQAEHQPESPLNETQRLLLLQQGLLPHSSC

[19] = target: T1, Tyrosine-protein kinase receptor TYRO3 (Homo sapiens); conditions: at 10 µM
[20] = target: Rho-associated protein kinase 2 (Homo sapiens) (UniProt O75116); conditions: at 1 µM

Sequence of Ribosomal protein S6 kinase alpha-6 (Homo sapiens) (Q9UK32 whole entry): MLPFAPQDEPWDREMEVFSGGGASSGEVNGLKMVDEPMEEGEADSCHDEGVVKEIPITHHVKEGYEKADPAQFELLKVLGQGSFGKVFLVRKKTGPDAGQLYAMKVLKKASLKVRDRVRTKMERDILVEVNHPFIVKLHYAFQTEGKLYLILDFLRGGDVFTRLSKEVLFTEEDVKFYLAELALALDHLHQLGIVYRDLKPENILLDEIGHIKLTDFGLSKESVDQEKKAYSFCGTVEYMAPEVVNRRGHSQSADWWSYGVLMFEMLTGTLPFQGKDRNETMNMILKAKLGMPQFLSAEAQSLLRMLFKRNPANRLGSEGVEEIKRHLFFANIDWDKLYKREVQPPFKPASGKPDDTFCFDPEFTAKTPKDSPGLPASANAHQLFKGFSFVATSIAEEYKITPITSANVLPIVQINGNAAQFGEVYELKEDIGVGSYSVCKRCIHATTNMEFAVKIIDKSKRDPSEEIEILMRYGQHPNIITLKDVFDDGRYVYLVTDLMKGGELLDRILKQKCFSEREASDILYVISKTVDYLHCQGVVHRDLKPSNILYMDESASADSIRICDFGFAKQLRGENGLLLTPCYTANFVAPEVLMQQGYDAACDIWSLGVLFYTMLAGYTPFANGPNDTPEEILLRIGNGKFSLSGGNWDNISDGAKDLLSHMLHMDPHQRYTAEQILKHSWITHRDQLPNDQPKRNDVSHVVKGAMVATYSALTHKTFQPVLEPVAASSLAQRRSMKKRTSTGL
Sequence of Ribosomal protein S6 kinase alpha-3 (Homo sapiens) (P51812 whole entry): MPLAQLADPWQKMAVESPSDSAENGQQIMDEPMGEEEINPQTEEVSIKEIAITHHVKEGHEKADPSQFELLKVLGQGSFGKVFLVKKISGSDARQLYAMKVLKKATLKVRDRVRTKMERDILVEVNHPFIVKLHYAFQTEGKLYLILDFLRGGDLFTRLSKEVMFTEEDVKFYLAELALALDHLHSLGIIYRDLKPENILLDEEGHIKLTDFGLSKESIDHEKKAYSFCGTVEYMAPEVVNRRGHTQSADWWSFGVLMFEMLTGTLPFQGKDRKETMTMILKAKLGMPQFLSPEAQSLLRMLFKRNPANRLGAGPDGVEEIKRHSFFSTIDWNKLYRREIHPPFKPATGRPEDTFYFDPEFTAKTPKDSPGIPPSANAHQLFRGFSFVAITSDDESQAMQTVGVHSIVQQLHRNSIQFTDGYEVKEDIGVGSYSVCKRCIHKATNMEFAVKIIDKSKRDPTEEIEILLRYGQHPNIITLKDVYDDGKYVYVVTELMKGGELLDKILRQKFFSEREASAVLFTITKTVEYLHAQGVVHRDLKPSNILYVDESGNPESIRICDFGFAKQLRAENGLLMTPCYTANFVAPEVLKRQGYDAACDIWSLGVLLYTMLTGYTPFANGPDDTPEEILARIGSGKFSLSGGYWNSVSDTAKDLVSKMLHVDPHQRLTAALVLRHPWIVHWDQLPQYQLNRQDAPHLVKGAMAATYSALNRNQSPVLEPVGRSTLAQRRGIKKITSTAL
Sequence of Macrophage-stimulating protein receptor (Homo sapiens) (Q04912 25-304 limits assumed): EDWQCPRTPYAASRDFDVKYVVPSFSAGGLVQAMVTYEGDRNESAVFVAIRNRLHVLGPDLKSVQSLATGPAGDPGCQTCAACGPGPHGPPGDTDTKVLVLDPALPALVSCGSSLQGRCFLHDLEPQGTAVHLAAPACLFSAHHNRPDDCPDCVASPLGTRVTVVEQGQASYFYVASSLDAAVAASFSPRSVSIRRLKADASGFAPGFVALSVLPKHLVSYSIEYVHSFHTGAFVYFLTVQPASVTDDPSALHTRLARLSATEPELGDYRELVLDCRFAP
Sequence of Macrophage-stimulating protein receptor (Homo sapiens) (Q04912 310-1400 limits assumed): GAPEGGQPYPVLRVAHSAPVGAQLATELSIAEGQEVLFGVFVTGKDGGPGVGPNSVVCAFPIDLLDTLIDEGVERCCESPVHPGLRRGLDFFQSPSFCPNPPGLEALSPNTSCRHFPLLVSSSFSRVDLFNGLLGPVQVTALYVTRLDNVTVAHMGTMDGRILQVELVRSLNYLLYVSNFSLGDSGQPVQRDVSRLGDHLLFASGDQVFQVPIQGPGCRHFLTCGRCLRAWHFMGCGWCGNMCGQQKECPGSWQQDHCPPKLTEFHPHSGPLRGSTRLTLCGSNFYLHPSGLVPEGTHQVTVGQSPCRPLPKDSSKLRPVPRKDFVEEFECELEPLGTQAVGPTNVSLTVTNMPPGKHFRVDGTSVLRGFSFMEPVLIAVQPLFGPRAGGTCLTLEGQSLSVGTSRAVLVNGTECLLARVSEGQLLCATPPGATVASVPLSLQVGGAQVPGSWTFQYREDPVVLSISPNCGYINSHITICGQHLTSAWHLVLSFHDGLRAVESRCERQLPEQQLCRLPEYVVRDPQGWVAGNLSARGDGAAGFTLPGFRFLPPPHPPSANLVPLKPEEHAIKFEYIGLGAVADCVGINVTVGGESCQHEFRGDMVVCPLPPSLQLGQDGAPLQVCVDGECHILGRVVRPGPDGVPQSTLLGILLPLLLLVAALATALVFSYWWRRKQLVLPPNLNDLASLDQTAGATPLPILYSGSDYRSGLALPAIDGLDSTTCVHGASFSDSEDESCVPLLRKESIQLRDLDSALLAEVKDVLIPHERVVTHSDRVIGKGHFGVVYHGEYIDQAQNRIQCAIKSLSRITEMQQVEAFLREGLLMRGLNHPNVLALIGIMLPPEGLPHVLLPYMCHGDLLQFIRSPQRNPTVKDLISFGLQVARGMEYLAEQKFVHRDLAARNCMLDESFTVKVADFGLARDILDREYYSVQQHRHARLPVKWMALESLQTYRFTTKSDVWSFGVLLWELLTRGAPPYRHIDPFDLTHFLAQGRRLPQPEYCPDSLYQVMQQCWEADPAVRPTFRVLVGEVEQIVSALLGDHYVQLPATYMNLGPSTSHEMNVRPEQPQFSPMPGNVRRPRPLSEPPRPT
Sequence of Rho-associated protein kinase 2 (Homo sapiens) (O75116 whole entry, looked up): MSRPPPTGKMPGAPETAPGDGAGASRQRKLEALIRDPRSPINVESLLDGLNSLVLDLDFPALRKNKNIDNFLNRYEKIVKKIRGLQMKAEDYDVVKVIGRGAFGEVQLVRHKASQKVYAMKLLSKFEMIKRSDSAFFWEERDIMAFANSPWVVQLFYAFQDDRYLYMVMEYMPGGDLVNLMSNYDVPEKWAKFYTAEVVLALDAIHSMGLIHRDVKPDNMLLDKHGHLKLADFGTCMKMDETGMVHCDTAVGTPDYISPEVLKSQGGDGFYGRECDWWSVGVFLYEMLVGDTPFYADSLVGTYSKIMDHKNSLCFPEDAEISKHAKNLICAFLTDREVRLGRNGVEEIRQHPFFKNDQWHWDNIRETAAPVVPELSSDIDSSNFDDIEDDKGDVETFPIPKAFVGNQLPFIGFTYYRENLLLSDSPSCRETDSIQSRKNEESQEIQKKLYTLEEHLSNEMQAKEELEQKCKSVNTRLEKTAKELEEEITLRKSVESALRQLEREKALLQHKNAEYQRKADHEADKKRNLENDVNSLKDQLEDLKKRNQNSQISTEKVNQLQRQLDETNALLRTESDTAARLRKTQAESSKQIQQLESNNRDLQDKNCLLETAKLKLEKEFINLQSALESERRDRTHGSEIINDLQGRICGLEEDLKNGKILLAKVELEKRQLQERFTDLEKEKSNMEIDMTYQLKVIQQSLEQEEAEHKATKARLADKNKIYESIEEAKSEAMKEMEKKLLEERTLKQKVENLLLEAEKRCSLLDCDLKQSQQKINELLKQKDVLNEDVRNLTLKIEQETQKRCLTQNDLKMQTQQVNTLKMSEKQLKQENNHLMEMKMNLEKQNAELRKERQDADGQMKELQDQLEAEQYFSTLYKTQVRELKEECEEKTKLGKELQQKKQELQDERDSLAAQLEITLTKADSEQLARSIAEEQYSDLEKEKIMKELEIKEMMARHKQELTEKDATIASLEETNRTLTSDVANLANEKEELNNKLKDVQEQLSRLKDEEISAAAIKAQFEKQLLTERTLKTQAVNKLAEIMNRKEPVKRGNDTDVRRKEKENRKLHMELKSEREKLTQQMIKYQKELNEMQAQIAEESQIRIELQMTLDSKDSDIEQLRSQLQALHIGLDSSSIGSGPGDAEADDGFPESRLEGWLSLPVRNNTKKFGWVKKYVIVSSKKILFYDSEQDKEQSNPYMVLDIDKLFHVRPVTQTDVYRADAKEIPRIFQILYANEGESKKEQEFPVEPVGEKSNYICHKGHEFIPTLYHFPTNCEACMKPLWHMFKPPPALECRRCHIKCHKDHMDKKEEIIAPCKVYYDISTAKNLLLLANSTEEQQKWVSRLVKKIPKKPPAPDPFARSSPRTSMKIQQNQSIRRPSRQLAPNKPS
Sequence of Ribosomal protein S6 kinase alpha-2 (Homo sapiens) (Q15349 whole entry): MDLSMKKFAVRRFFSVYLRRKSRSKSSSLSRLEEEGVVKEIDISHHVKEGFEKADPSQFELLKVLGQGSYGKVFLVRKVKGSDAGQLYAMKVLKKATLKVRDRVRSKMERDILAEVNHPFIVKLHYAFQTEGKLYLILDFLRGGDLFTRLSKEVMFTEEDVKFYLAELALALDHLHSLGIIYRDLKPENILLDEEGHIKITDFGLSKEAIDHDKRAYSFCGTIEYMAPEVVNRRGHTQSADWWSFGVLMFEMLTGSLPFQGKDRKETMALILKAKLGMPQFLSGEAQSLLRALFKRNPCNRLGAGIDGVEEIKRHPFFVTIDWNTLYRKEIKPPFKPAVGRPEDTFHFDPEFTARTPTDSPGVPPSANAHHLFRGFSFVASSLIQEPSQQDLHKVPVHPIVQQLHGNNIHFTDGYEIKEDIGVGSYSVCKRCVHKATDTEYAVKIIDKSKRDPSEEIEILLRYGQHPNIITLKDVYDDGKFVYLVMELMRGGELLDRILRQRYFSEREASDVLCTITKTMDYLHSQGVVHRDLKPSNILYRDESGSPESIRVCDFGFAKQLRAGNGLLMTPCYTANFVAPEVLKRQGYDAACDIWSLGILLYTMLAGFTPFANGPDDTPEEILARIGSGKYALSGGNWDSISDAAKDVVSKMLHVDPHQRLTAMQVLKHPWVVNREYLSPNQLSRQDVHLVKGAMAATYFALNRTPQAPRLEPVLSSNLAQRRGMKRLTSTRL

Structure (SMILES) | residual activity [1] [%] | residual activity [2] [%] | residual activity [3] [%] | residual activity [4] [%] | residual activity [5] [%] | residual activity [6] [%] | residual activity [7] [%] | residual activity [8] [%] | residual activity [9] [%] | residual activity [10] [%] | residual activity [11] [%] | residual activity [12] [%] | residual activity [13] [%] | residual activity [14] [%] | residual activity [15] [%] | residual activity [16] [%] | residual activity [17] [%] | residual activity [18] [%] | residual activity [19] [%] | residual activity [20] [%]
O=C1NC(=O)c2c1c1c3ccccc3n3c1c1c2c2ccccc2n1C1CCC3O1 | 95 | 37 | 34 | 94 | 81 | 13 | 7 | 11 | 3 | 8 | 8 | 9 | 17 |  |  |  |  |  |  | 
c1cc(-c2cnn3cc(-c4ccc(OCCN5CCCCC5)cc4)cnc23)ccn1 |  | 51 | 5 |  |  |  | 74 | 46 | 28 |  | 50 | 68 | 63 | 117 | 40 | 104 | 83 | 104 | 67 | 
COc1ccc2c(c1)/C(=C/c1cnc[nH]1)C(=O)N2 |  |  |  |  |  | 60 | 17 |  |  | 30 | 4 | 53 | 12 | 123 | 36 |  | 65 | 97 | 73 | 
O=[N+]([O-])/C=C/c1ccc2c(c1)OCO2 | 109 | 96 | 108 | 95 | 98 | 137 | 106 | 118 | 100 | 105 | 94 | 128 | 94 | 109 | 79 | 100 | 93 | 100 | 111 | 99
COc1cc2nccc(Oc3ccc(NC(=O)Nc4cc(C)on4)c(Cl)c3)c2cc1OC |  |  |  |  |  |  |  |  |  |  |  |  |  |  | 51 |  |  |  |  | 76
C[S+]([O-])c1ccc(-c2nc(-c3ccc(F)cc3)c(-c3ccncc3)[nH]2)cc1 (stereo unspecified) | 74 |  | 46 | 117 | 110 |  | 80 | 108 | 97 | 107 | 96 | 114 | 113 | 70 | 100 | 105 | 109 | 107 |  | 119
COc1cc(OC)c(/C=C2\C(=O)Nc3ccccc32)c(OC)c1 | 126 | 99 | 92 | 96 | 63 | 102 | 101 | 63 | 57 | 96 | 97 | 103 | 95 | 127 | 92 | 77 | 72 |  |  | 88
N/C(=N\[N+](=O)[O-])N/N=C\c1ccc(-c2cccc([N+](=O)[O-])c2)o1 |  |  |  |  |  |  |  | 43 | 52 |  |  | 93 | 96 | 134 | 98 | 63 | 63 |  |  | 
COC(=O)[C@@]1(O)C[C@H]2O[C@]1(C)n1c3ccccc3c3c4c(c5c6ccccc6n2c5c31)C(=O)NC4 | 12 | 2 | 1 | 21 | 3 | 1 | 2 | 1 | 1 | 0 | 1 | -2 | 3 | 50 | 2 | 33 | 3 | 6 | 2 | 15
O=C1Nc2ccc3ncsc3c2/C1=C/c1c[nH]cn1 | 23 | 9 | 0 | 88 | 87 | 28 | 4 | 18 | 1 | 5 | -1 | 14 | 2 | 59 | 1 | 60 | 11 | 56 | 45 | 5
CO[C@H]1[C@@H](OC)C[C@H](C)[C@@H](OC)C2=CC(=O)C=C(NC(=O)/C(C)=C/C=C/[C@H](OC)[C@@H](OC(N)=O)/C(C)=C/[C@@H]1C)C2=O |  |  |  |  |  |  |  |  |  |  |  |  |  |  | 80 |  |  |  |  | 106
O=C1c2ccccc2-c2nc3nnnn3nc21 | 117 | 105 | 114 | 103 | 110 | 109 | 103 | 67 | 53 | 120 | 106 |  |  | 112 |  |  |  | 106 | 114 | 
COc1cc2ncnc(Nc3ccc(OCc4ccccc4)cc3)c2cc1OC | 96 | 75 | 89 | 108 | 101 | 106 | 83 | 52 | 46 | 110 | 72 | 106 | 133 | 83 | 97 | 88 | 80 | 41 | 60 | 119
CC(C)[C@H](CO)Nc1nc(Nc2cccc(Cl)c2)c2ncn(C(C)C)c2n1 | 96 | 91 | 27 |  | 96 | 77 | 19 | 62 | 15 | 75 | 21 | 40 | 24 | 115 | 76 | 92 | 86 | 85 | 78 | 95
CCn1cnc2c(Nc3cccc(Cl)c3)nc(N[C@@H]3CCCC[C@@H]3N)nc21 | 84 | 61 | 25 | 93 | 84 | 67 | 16 | 28 | 4 | 30 | 5 | 24 | 7 | 115 | 53 | 85 | 77 | 93 | 50 | 78
O=S(=O)(NCCNC/C=C/c1ccc(Br)cc1)c1cccc2cnccc12 |  |  |  |  |  |  |  |  |  |  |  |  |  |  | 0 |  |  |  |  | 8
COc1ccc2c(c[n+](C)c3c4cc5c(cc4ccc23)OCO5)c1OC | 120 | 86 |  |  |  |  | 92 |  | 91 |  | 93 |  |  | 110 | 82 | 86 | 75 | 89 | 79 | 
CCc1nc(-c2ccc(OC)cc2)[nH]c1-c1ccncc1 | 106 | 106 | 80 | 105 | 101 | 105 | 104 | 52 | 55 |  |  |  |  | 113 | 82 |  |  | 107 | 108 | 107
O=c1[nH]c2ccccc2n1C1CCN(Cc2ccc(-c3nc4cc5[nH]cnc5cc4nc3-c3ccccc3)cc2)CC1 | 119 | 99 | 83 | 96 | 93 | 117 | 84 | 68 | 35 | 108 | 93 | 106 | 109 | 114 | 74 | 103 | 79 | 91 | 91 | 103
CC(C)(C)c1cc(C=C(C#N)C#N)cc(Br)c1O | 82 | 101 | 108 | 108 | 111 | 111 |  | 100 | 78 | 106 | 82 | 98 | 106 | 102 |  |  |  | 112 | 104 | 115
